TDP1 cell CPT: DT40-hTDP1 cell growth loss with CPT. chicken DT40 Tdp1-/-;hTDP1 cells + 20 nM CPT, ATP luminescence, 48 h. Potency, µM (top dose mostly 46.2 µM), for the others: at the highest dose activity change, negative = growth inhibition, hits mostly inhibitors. hit rate 12% among 420,000. AID 686979; note: potency is the fitted concentration of half-maximal effect; nearly all actives have a fitted effect of over 55% in size
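Cell growth measured by CellTiter-Glo luminescence after a minimum 48 h, 37 C compound exposure with 20 nM CPT in Tdp1-knockout DT40 cells stably expressing hTDP1, seeded 400/well; qHTS titration format.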
HT1080NT lethal: kills 2HG-producing HT-1080-NT fibrosarcoma cells; HT-1080-NT fibrosarcoma viability, CellTiter-Glo ATP luminescence, 48 h; Potency, µM (highest dose often 46.1 µM), without a hit: top-dose activity, negative = less viability, usual class: cytotoxic; hit rate 1.6% among 360,000; AID 686970;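 note: NT is the 2HG producing partner of a matched IDH1 knockdown line; potency is the fitted concentration of half-maximal effect; 0% = DMSO-treated cells and -100% = media-only wells without cells; nearly all actives have a fitted effect of over 55% in size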
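Luminescent CellTiter-Glo readout after 48 hours of compound exposure at 37 degrees C defined viability of HT-1080-NT cells. Activity was normalized to DMSO wells and cell-free media wells; concentration-response curves were fitted and assigned curve classes.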
DT40 TDP1 no CPT: qHTS for Inhibitors of human tyrosyl-DNA phosphodiesterase 1 (TDP1): qHTS in cells in absence of CPT; DT40 Tdp1-/- hTDP1 cells, no CPT, ATP luminescence, 48 h; Potency, µM (top dose mostly 46.2 µM), for the others: top-dose activity change, negative = growth inhibition, usual class: inhibitors; hit rate 15% among 420,000; AID 686978, 2013; note: potency is the fitted concentration of half-maximal effect; nearly all actives have a fitted effect of over 55% in size
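Camptothecin absent (DMSO only). Human TDP1-complemented DT40 knockout cells, 400 cells/well, 37 °C for minimum 48 hr; ATP measured via CellTiter-Glo, 30 min dark incubation, luminescence.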
IL-1B inflam inh: blocks inflammasome-driven IL-1 beta release; THP-1 LPS/ATP IL-1B secretion, AlphaLISA, 16 h; active compounds read low; activity change, % at 57.5 µM; hit rate 4.7% among 360,000; in the data active = activity change below about -50%; inconclusive = mostly about -30% to -49%
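Secreted IL-1B measured by AlphaLISA bead assay after 16 h compound exposure of THP-1 cells; compounds (final up to 57.5 uM) added 1 h before LPS (250 ng/mL) and ATP (1.25 mM) stimulation; lower signal means less secretion.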
HT1080 IDH1KD tx: toxicity to HT-1080 IDH1 knockdown cells (counter line). Potency, µM (titrated, usually from 46.1 µM), inactives show at the highest dose activity, negative = toxicity, most hits filed as cytotoxic. HT-1080 IDH1 knockdown viability, ATP luminescence, 48 h. hit rate 2% among 360,000;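 note: potency is the fitted concentration of half-maximal effect; 0% = DMSO wells and -100% = cell-free medium wells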
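Using the IDH1-knockdown HT-1080 line run in the same batch and compound series as the NT line, viability after 48 h at 37 °C was determined by CellTiter-Glo luminescence and expressed as % activity.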
ELG1 repair inh: inhibitors of ELG1-dependent DNA repair in HEK293T cells. HEK293T ELG1-luciferase reporter, luminescence, 16 h; DNA damage induced by 5-fluorouridine. Potency, µM (highest dose often 46.1 µM), inactives show at the top dose activity change, negative = inhibition, most hits filed as inhibitors. hit rate 2.3% among 330,000. AID 504467; note: potency is the fitted concentration of half-maximal effect; nearly all actives have a fitted effect of over 55% in size
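Reporter activity after DNA damage by 5-fluorouridine is monitored. Compound-treated cells incubate 16 hr at 37 °C, then ONE-Glo is added for 30 min before luminescence reading.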
Numbers without * were called inactive; ? = inconclusive; / = no result shown; [ ] = another dose, or the depositor's remark. Compounds with a hit are over-represented: about 19% of the library has one in this group of screens. Unless noted, calls come from the whole dose curve; as a rule, active = well fitted curve in the direction sought with a large enough effect; inconclusive = small, poorly fitted or top-dose-only effect, or another doubt; inactive = no such curve, though single readings can be large; an effect the other way counts as inactive or inconclusive. Unless noted, % is set by controls: 0 for no effect and ±100 for the full control effect.

SMILES	TDP1 cell CPT	HT1080NT lethal	DT40 TDP1 no CPT	IL-1B inflam inh	HT1080 IDH1KD tx	ELG1 repair inh
CCOc1ccc(OCC)c(NC(=O)C2CCCN(S(=O)(=O)c3ccc(C)cc3)C2)c1 (stereo not given)	26µM*	4%	16µM*	18	-5%	?
CCCCCCCN1CCC(=O)N([C@H](CO)Cc2ccccc2)CC1	21µM*	-7%	13µM*	-10	-4%	-10%
c1ccc(-c2nnsc2-c2ncc[nH]2)cc1	2%	11%	-10%	13	?	2%
COc1ccc(N2CCN(C(CNC(C)=O)c3ccco3)CC2)cc1 (stereo not given)	2%	10%	10%	12	4%	3%
CC(=O)N1c2ccc(S(=O)(=O)NCCC(=O)NCCc3ccc(C)cc3)cc2CC1C (stereo not given)	21µM*	0%	?	40	-27%	?
O=C(Nc1nc(COc2ccccc2)cs1)C1CCC1	23µM*	-2%	16µM*	?	-6%	?
Cc1ccc(-c2nn3c(-c4ccccc4)nnc3c3ccccc23)cc1	8%	/	-18%	/	/	/
Cc1ccc(Nc2ncnc(N)n2)cc1C	-14%	6%	5%	-11	8%	?
COc1cccc(NC(=O)c2oc3ccccc3c2NC(=O)C23CC4CC(CC(C4)C2)C3)c1	-7%	/	-5%	/	/	/
Cc1occc1C(=O)NNC(=O)Nc1ccc(Cl)c(Cl)c1	15µM*	-3%	?	-12	-12%	8%
O/C(=C\c1nc2ccccc2nc1/C=C(\O)c1ccccc1)c1ccccc1	?	21µM*	?	-98*	?	?
CCCCCNC(=O)CSC1=N/C(=C\c2ccc(Cl)c(Cl)c2)C(=O)N1CC	-13%	12%	-5%	10	5%	0%
CN(CCO)c1ncnc2c1sc1nc(N3CCOCC3)c3c(c12)CCC3	13µM*	-6%	21µM*	-23	16%	?
Cc1cc(C)nc(N/N=C2/CCCC/C2=C\c2ccccc2)n1	2.1µM*	?	1.2µM*	?	?	2.3µM*
N#CC1=C(N)N(c2ccc(Br)cc2)C2=C(C(=O)CCC2)C1c1cccnc1 (stereo not given)	-28%	13µM*	20%	-25	?	8%
COc1ccc(-c2nc3ccc([N+](=O)[O-])cc3[nH]2)cc1	?	1%	?	-7	0%	?
CCCCCCOc1ccc(/C=c2\s/c(=C(/C#N)C(=O)NCc3ccco3)n(-c3ccccc3)c2=O)cc1	2.9µM*	10%	6.5µM*	8	-8%	13%
CC(C)=CCC/C(C)=C/Cc1c(O)ccc(C(=O)/C=C/c2ccc(O)cc2)c1O	?	?	21µM*	-80*	-26%	-1%
CCOc1ccc(NC(=O)COC(=O)CCC(=O)c2cccs2)cc1	2%	-4%	23%	-15	-2%	?
COc1ccccc1CCNCc1ccc(OC)c(OCc2ccccc2)c1	-92%	?	13µM*	-99*	?	-1%
COCCCNC(=O)Cn1cnc(C(=O)Nc2ccc(C)c(C)c2)n1	-12%	9%	-17%	1	12%	?
COc1ccc(-n2c(=O)c3c4c(sc3n(Cc3cccc(F)c3)c2=O)CN(C(C)=O)CC4)c(OC)c1	/	/	/	/	/	-2%
CCCCn1c(N)c(N(Cc2ccccc2OC)C(=O)CN2C(=O)NC3(CCCC3)C2=O)c(=O)[nH]c1=O	-10%	9%	-4%	1	7%	9%
CCOC(=O)C1CCCN(C(=O)c2cnn(-c3nccc(-c4cc(C)sc4C)n3)c2C)C1 (stereo not given)	3%[9.04 µM]	/	?	/	/	/

Assay outcomes deposited in PubChem BioAssay by National Center for Advancing Translational Sciences (NCATS).
